Records with an inconclusive call do not appear. Where a call stands in place of a potency, no number is given. Values without a mark were called inactive. Activity calls are given as the source filed them. The call rests on the fitted dose curve; in most records, active means well fitted curve in the direction sought with a large enough effect in the repeat runs; inconclusive means weak or mixed curves; inactive means no such curve, though single readings can be large; an effect the other way counts as inactive or inconclusive.

This passage reports Potency, activity change, negative = cytotoxicity and activity, negative = inhibition results from PubChem BioAssay (Tox21).
Potency means the concentration at half of the fitted maximal effect.

The first experiment can be described thus: qHTS assay to identify small molecule antagonists of the retinoid acid receptor (RAR) signaling pathway - cell viability counter screen (AID 1159551). Further: nearly all actives have a fitted effect of over 35% in size. The following applies: C3RL4 cells viability, ATP luminescence (CellTiter-Glo), 6 h; series mostly up to 92.4 µM. Summed up: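 Following overnight attachment, C3RL4 reporter cells received DMSO-dissolved compounds and then retinol (1 uM final). Six hours later at 37 C, ATP content was measured by CellTiter-Glo luminescence.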
Background: qHTS replaces the single test concentration by a dilution series.
For `CC(C)CCOCCC(C)C`, the Potency entry is “inactive”.

In the case of `O=C1C=CC(=O)N1c1ccccc1`, the Potency is 30.6 µM (active).

In the case of `CCOC(OCC)C(=O)c1ccccc1`, the Potency entry was “inactive”.

In the case of `Cc1cc(=O)[nH]c(=O)[nH]1`, the Potency result is “inactive”.

On to `CCOC(=O)COc1ccc(C)cc1`, for which the Potency result was “inactive”.

`CCCC(=O)OCC(COC(=O)CCC)OC(=O)CCC`: the Potency result is “inactive”.

In the case of `CC1CCCCC1`, the Potency entry was “inactive”.

For the compound `O=C1OC(OC(=O)c2cccnc2Nc2cccc(C(F)(F)F)c2)c2ccccc21` (stereo not given), the Potency entry was “inactive”.

With `CCCCN(C)C`, the Potency result was “inactive”.

As for `CCCC(O)C(O)CO` (stereo not given), the Potency entry is “inactive”.

Take `CCC(C)C(=O)OC` (stereo not given): the Potency entry was “inactive”.

For the compound `CCCOc1sc(C(=O)N2CCC(c3cc(CN)ccc3F)CC2)c(C)c1Br`, the Potency is 62.8 µM (active).

For the compound `CC1CNCC(C)O1` (stereo not given), the Potency result was “inactive”.

Turning to `CCN(CC)c1cccc(C)c1`, the Potency result is “inactive”.

Turning to `C#CC(O)CCC` (stereo not given), the Potency result was “inactive”.

Turning to `C=C/C=C/C=C/CCCCC`, the activity change, negative = cytotoxicity was -3.82% [at 19 µM].

`CCOCN(C(=O)CS(=O)(=O)O)c1c(C)cccc1CC`: the Potency result is “inactive”.

Turning to `CCCCOCC`, the Potency result is “inactive”.

For `CCc1cccc(CC)c1NC(=O)C(=O)O`, the Potency entry is “inactive”.

As for `CCCCOC(=O)C(C)CC` (stereo not given), the Potency entry is “inactive”.

For the compound `Cc1cccc(Br)c1`, the Potency entry was “inactive”.

Take `CC(=O)C=O`: the Potency result is “inactive”.

Turning to `CCCCCCCC(OC)OC`, the Potency result was “inactive”.

Turning to `CCCCCCCCCCCCCc1ccccc1`, the Potency entry was “inactive”.

Take `CCC(C)c1ccccc1` (stereo not given): the Potency entry is “inactive”.

As for `C=CC(C)(CCC=C(C)C)OC(=O)/C=C/c1ccccc1` (stereo not given), the Potency entry is “inactive”.

As to `CCCCCCCOC(=O)c1ccccc1C(=O)OCCCCCCC`, the Potency entry is “inactive”.

Take `O=C(O)Cc1ccc(OCCNC[C@H](O)c2ccccc2)cc1`: the Potency result was “inactive”.

On to `Cc1cccc(C)n1`, for which the Potency result is “inactive”.

With `COc1nccnc1CC(C)C`, the Potency entry was “inactive”.

`CC(C)(C)c1n[nH]c(=O)n(N)c1=O`: the Potency entry is “inactive”.

As to `CCCCCCCC/C=C/CCCOC(C)=O`, the Potency result is “inactive”.

For `O=C(O)c1cccc(Cl)n1`, the Potency result was “inactive”.

Take `C[C@]12CC[C@H]3C(=CCc4cc(O)ccc43)[C@@H]1CCC2=O`: the Potency result is “inactive”.

With `CC(=O)c1ccccc1N`, the Potency entry was “inactive”.

A short description of the next experiment: qHTS assay to identify small molecule antagonists of the retinoic acid receptor (RAR) signaling pathway (AID 1159552; further: nearly all actives have a fitted effect of over 50% in size). The following applies: C3RL4 RARE luciferase reporter, retinol-stimulated, 6 h; series mostly up to 92.4 µM. Summed up: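 Antagonism of retinol-induced RARE reporter activity was measured in C3RL4 cells. Exposure to compounds and 1 uM final retinol lasted 6 hr at 37 C, with luminescence as endpoint.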
As to `CC(C)CCOCCC(C)C`, the Potency result is “inactive”.

As for `O=C1C=CC(=O)N1c1ccccc1`, the Potency is 6.11 µM (active).

For the compound `CCOC(OCC)C(=O)c1ccccc1`, the Potency entry is “inactive”.

Turning to `Cc1cc(=O)[nH]c(=O)[nH]1`, the Potency result is “inactive”.

Turning to `CCOC(=O)COc1ccc(C)cc1`, the Potency result was “inactive”.

For `CCCC(=O)OCC(COC(=O)CCC)OC(=O)CCC`, the Potency entry is “inactive”.

`CC1CCCCC1`: the Potency result was “inactive”.

As to `O=C1OC(OC(=O)c2cccnc2Nc2cccc(C(F)(F)F)c2)c2ccccc21` (stereo not given), the Potency result was “inactive”.

With `CCCCN(C)C`, the Potency result is “inactive”.

Consider `CCCC(O)C(O)CO` (stereo not given), for which the Potency result was “inactive”.

As to `CCC(C)C(=O)OC` (stereo not given), the Potency result was “inactive”.

With `CCCOc1sc(C(=O)N2CCC(c3cc(CN)ccc3F)CC2)c(C)c1Br`, the Potency is 39.7 µM (active).

`CC1CNCC(C)O1` (stereo not given): the Potency result was “inactive”.

With `CCN(CC)c1cccc(C)c1`, the Potency result was “inactive”.

For `C#CC(O)CCC` (stereo not given), the Potency result is “inactive”.

Turning to `C=C/C=C/C=C/CCCCC`, the activity, negative = inhibition is 7.32% [at 19 µM].

For the compound `CCOCN(C(=O)CS(=O)(=O)O)c1c(C)cccc1CC`, the Potency result is “inactive”.

Turning to `CCCCOCC`, the Potency entry was “inactive”.

For `CCc1cccc(CC)c1NC(=O)C(=O)O`, the Potency result was “inactive”.

As to `CCCCOC(=O)C(C)CC` (stereo not given), the Potency result was “inactive”.

As to `Cc1cccc(Br)c1`, the Potency entry was “inactive”.

For `CC(=O)C=O`, the Potency result is “inactive”.

For `CCCCCCCC(OC)OC`, the Potency result is “inactive”.

As for `CCCCCCCCCCCCCc1ccccc1`, the Potency entry was “inactive”.

`CCC(C)c1ccccc1` (stereo not given): the Potency entry was “inactive”.

On to `C=CC(C)(CCC=C(C)C)OC(=O)/C=C/c1ccccc1` (stereo not given), for which the Potency result was “inactive”.

As to `CCCCCCCOC(=O)c1ccccc1C(=O)OCCCCCCC`, the Potency entry is “inactive”.

Consider `O=C(O)Cc1ccc(OCCNC[C@H](O)c2ccccc2)cc1`, for which the Potency result was “inactive”.

On to `Cc1cccc(C)n1`, for which the Potency result is “inactive”.

Consider `COc1nccnc1CC(C)C`, for which the Potency result is “inactive”.

`CC(C)(C)c1n[nH]c(=O)n(N)c1=O`: the Potency result is “inactive”.

As for `CCCCCCCC/C=C/CCCOC(C)=O`, the Potency entry is “inactive”.

In the case of `O=C(O)c1cccc(Cl)n1`, the Potency entry is “inactive”.

In the case of `C[C@]12CC[C@H]3C(=CCc4cc(O)ccc43)[C@@H]1CCC2=O`, the Potency entry was “inactive”.

Turning to `CC(=O)c1ccccc1N`, the Potency entry was “inactive”.
